# From the supplement of paper PMC11417369
# ± gives the standard deviation of the averaged measurements. Whole data set: some 25,000 sequences, median “ln(normalized median fluorescence intensity)” near 8.9, cut for the highest 2% near 10. The sample as a whole holds a higher share of the highest values than the screen did.
# Test system: PfAP2-LT AP2 domain (GST-tagged)
# Experiment: gcPBM binding intensity (ln(normalized median fluorescence intensity)); higher = stronger DNA binding
# In short: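 Plasmodium falciparum DNA-binding domains carrying a GST tag were expressed in E. coli and applied for 1 h, at about 25 μg on average, to an Agilent 4 × 180k array. The array held primer-extended double-stranded 36-bp intergenic genomic probes together with negative controls, and binding took place in 1× PBS with 1% milk, 0.2 mg/ml BSA, 0.5% salmon testes DNA and 0.03% Triton X-100. An Alexa488 anti-GST antibody detected bound protein, and the array was scanned at 488 nm. Binding intensity is taken as the highest Masliner-normalised natural-log median intensity across replicate spots of either probe orientation.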
row,Sequence,gcPBM binding intensity (ln)
1,CACAAACACCCAAACACACACACACCGACATACATA [CACACA_site4410],10.1 ± 0.46
2,AAGAAAAAAAAAAAAACACACATATATATATATATA [CACACA_site2027],10.1 ± 0.14
3,AAAAAATATAAAAAAACACACAAAAAAAAAAAAAAA [CACACA_site1382],8.6 ± 0.59
4,ATAATTTTATATAAATGTACATACATTTTTATTATA [XGTACX_site7368],8.61 ± 0.4
5,TATATATACATATACACACATACGTACATACATATA [CACACA_site3585],9.13 ± 0.39
6,TAATGAAGATATATAACACACAAAAGTTATAAATAT [CACACA_site6678],8.97 ± 0.43
7,TATCATAAAATATGTAGTACGTATATATATAAAAAT [XGTACX_site5455],8.97 ± 0.41
8,TTTATTCTTGAGTATTGTACATATGTGTTTGTATAT [XGTACX_site5706],8.93 ± 0.45
9,TAAATATAAACACAAACACACACATATATATATATA [CACACA_site7978],10.04 ± 0.035
10,AGATATAAGAAAAGCACACACACACCCAAAAAAAAA [CACACA_site2826],10.2 ± 0.18
11,TTTTTATTTATTAATACACACACACCCACCCACAAA [CACACA_site7965],9.805 ± 0.064
12,CAACATATGCATATGTGTACATATTTTATTTTCAAC [XGTACX_site2237],8.82 ± 0.42
13,TTCTATTCAAATGCAAAATTATTAAATAAAAAATAA [GTGCAC_negctrl_site708],8.31 ± 0.43
14,TAGGAAAAGAAAAGCACACACATAAATAGATATATA [CACACA_site6382],9.43 ± 0.54
15,AATTTGATTATAAATTGTACATATATATATTAAAAG [XGTACX_site5461],8.66 ± 0.35
16,AAAAGATAAAATTATGCACACATACGAATAATTTTA [CACACA_site8497],8.92 ± 0.48
17,TTATTTAAAATTTTTATGCGTATATATATAGGAACA [CACACA_negctrl_site388],8.35 ± 0.39
18,CAAAAATAAACTATAGTACACACTTATTATTATGAA [CACACA_site2702],8.8 ± 0.49
19,ATGAAAAAAAAAAAAAAAAAAAAAAAAAAAAAAATA [CACACA_negctrl_site1083],8.37 ± 0.55
20,GGTATACACAAGTATACACACATATAAATATAAATA [CACACA_site7511],9.16 ± 0.49
21,CTTTATATATATTGCGTGCACATTTTTTTTTTTTTT,8.99 ± 0.53
22,AAAGGGGATATATGAACACACAAAAAAAAAATATAT [CACACA_site2896],9.13 ± 0.68
23,ATAATCCACAAGCACACACACACACCCATATATATA [CACACA_site1268],10.1 ± 0.35

row,Sequence,gcPBM binding intensity (ln)
1,TATATATACAGACACATACACACAAATAAAAAAACA [CACACA_site3413],9.39 ± 0.35
2,TATGATTTTTATATATGTACGTATGGTGTTTTACAA [XGTACX_site6100],8.76 ± 0.41
3,AAAAAAAAAAAACACACACACACACTAATACATACA [CACACA_site8135],10.1 ± 0.12
4,AATATAAAAAAAAAAAAAAAAAAAAAAAAAAAGACA [CACACA_negctrl_site983],8.66 ± 0.5
5,GATATTATGTGTTTGGTATTTCGATCTTGTCAGGAC [CACACA_negctrl_site426],8.93 ± 0.41
6,TTTTTTTTTGAAAAAAGTACTTAATTTTTAAGAAGA [XGTACX_site3591],7.83 ± 0.3
7,AAGTAATACAACACGCACATATATATATATATATAT [GTGCAC_negctrl_site89],10.3 ± 0.25
8,AATACACCCAGACACACACACAAAAAAAAAAAAAAA [CACACA_site513],9.53 ± 0.61
9,ATACTTATGATAAATACACACTTGAAATTAAGGATT [CACACA_site4772],8.85 ± 0.37
10,TAATTATGCAGACACACACACACACGCAACTAAAAA [CACACA_site7253],10 ± 0.3
11,GTTTAAAATCTTTGCACACATATAAATAAATATATT [CACACA_site2555],8.9 ± 0.41
12,AGCACACCCACAAAAACACACACAAAGGTGTTCTTA [CACACA_site8355],9.39 ± 0.42
13,TGCACGCACAGACACACACACAACTAAAAAATAATG [CACACA_site7250],9.54 ± 0.49
14,AAGGATATAACATACACACACACACCGATATATATA [CACACA_site6136],10 ± 0.29
15,TATATATATGGACACACACACATATATATATATTTT [CACACA_site5409],9.67 ± 0.23
16,CAAAAATAACGAGTCAAACACACATATATATATATA [CACACA_site2038],9.86 ± 0.3
17,CAAAATAATATATATACACACACACCGATATATATA [CACACA_site8082],9.81 ± 0.18
18,AAGATAATTACGCACACACACACACGCCCACAACTA [CACACA_site7255],10.4 ± 0.12
19,TTTATATTGATATATACACACATATACATCCTATTT [CACACA_site7442],9.11 ± 0.42
20,TTTATATATAAATAATGTACAAAAAATTTTAAAAAG [XGTACX_site7990],8.39 ± 0.39
21,ATGATTATTTTAAAAAGTACTAATTATTATTTTTTT [XGTACX_site7242],8.34 ± 0.47
22,TATTAATACAGACACACACACACACTAATTAAAATA [CACACA_site7967],9.96 ± 0.2
23,TATATAAATAGATACACACATACATACATACATACA [CACACA_site260],9.61 ± 0.37

row,Sequence,gcPBM binding intensity (ln)
1,TTTTTATCTTTGCTGTGTACATAAATAAAAATAACT [XGTACX_site7625],8.47 ± 0.42
2,TACGGACATACTAACGGACACACGTAAGAAAAAAAA [CACACA_site602],9.03 ± 0.56
3,GGAAAAAAATATAAAAGTACTTTTTATTTATTTTAT [XGTACX_site7418],8.4 ± 0.51
4,CAAACATTTTAATGTACACACACCCACAGACAAACA [CACACA_site5522],9.57 ± 0.13
5,AATAAATTGAAACACACACACACATATATATATATA [CACACA_site848],10.17 ± 0.042
6,TTAATACCCAGACACACACACACAAAATAAAATACA [CACACA_site7968],10.1 ± 0.48
7,AATTAACAAAGACACACACACACACGCACAAAAAAA [CACACA_site6388],10.2
8,GGTACATACAGACACACACACAAAAAAAAAAAAATA [CACACA_site6844],9.81 ± 0.64
9,ATAAAAAAGAAACAAACACACATACATACAAACAAA [CACACA_site4256],9.47 ± 0.33
10,AATATAATGTAATATACACACATATATTTCTCTTTT [CACACA_site5451],8.95 ± 0.45
11,ATATATATATATATATGTACATATGTCAACTGTCTA [XGTACX_site8636],10.1 ± 0.43
12,AAAACATACATATATACACACATATATATATATATA [CACACA_site1852],9.97 ± 0.53
13,ATATTCTGATTTTAGATGCACTTCGTTAACAAAATA [GTGCAC_site9958],8.49 ± 0.35
14,TGTAATAAAATAATTAGTACACATATATGTATATTT [XGTACX_site5896],8.72 ± 0.33
15,TACTCAAAAATTAATTAGCATAATATATATAAAAAT [GTGCAC_negctrl_site613],8.49 ± 0.45
16,TACGAAATCATATGTACACACACATATATATATATA [CACACA_site5216],9.8 ± 0.14
17,AATAAAATAATAGGCACACATATATATATATATTAT [CACACA_site273],9.2 ± 0.37
18,TACAGATACAGATACACACACACACCGAAATAAATA [CACACA_site4865],10.2 ± 0.43
19,TATTTTTTAAAAATGGGTACACATAAATAAATAAAT [XGTACX_site7643],8.58 ± 0.45
20,CACCCATAAATATACACACGCACAACACAAAATAAA [CACACA_site2903],9.63 ± 0.41
21,CATACAGACATACATACACACATACATACAGACATA [CACACA_site6996],9.56 ± 0.35
22,AACAAATACGGACACACACACACACTAGAAAAAAAA [CACACA_site4442],9.82 ± 0.29
23,AAATTTGGCAAACACACACACACACCCACACCCACA [CACACA_site8095],10.4 ± 0.19

row,Sequence,gcPBM binding intensity (ln)
1,CATACACAAGAAAATTCACACACACCCATATATATA [CACACA_site9288],9.87 ± 0.23
2,AAAATACCCGGACACACACACATATATATATATATT [CACACA_site6137],9.88 ± 0.49
3,ACAAGGAATATATAAGATAATTTTAAATATAACACG [CACACA_negctrl_site1734],8.73 ± 0.51
4,CGTTTATTAAACTTGACACACACACCCCCACATATA [CACACA_site8151],9.975 ± 0.064
5,TAATATATATTATTATGTACATATATTGATTCCTTG [XGTACX_site6830],8.85 ± 0.47
6,AAAATTAACCGTAACACACACACATATATATATATA [CACACA_site3964],9.96 ± 0.28
7,AGTATACATATATATACACACATATATATATATATA [CACACA_site300],9.83 ± 0.34
8,GTTTATATTAAACAAACACACACATATATATATATA [CACACA_site8749],9.57 ± 0.18
9,CCCATGTAATATTAAACACACACTCATATAACACAA [CACACA_site7906],9.36 ± 0.26
10,AAGCTTTCATAAAGATGTACTTTTTAAAAATAATCT [XGTACX_site5725],8.28 ± 0.3
11,CATACATACAGACACACACACATATAAATACATACA [CACACA_site6533],9.88 ± 0.35
12,TGTAAGTTGATATAATGTACATGTTTGATTTTTTTT [XGTACX_site7687],8.71 ± 0.47
13,AAAAGGAATTATAGGAAATAAATATATACAAATATA [TGCATGCA_negctrl_site528],8.69 ± 0.58
14,AAAAAAAAAAAACACACACACACACCGAAATATATA [CACACA_site4261],9.99 ± 0.33
15,TACAAACACCCATATACACACAAAAAAAAAATAAAA [CACACA_site5421],9.24 ± 0.49
16,AAAAAATGCGACATGTGTACACATATATATATATAT [XGTACX_site1679],9.81 ± 0.3
17,AAAAAAATTACATATCCATTTTAACATAATAAATAG [GTGCAC_negctrl_site618],8.33 ± 0.45
18,AAAAAAAAAAAACACACACACACACTAATATATAAA [CACACA_site8302],10.3 ± 0.35
19,CAAATGTAGAAAATGTGTACATAAAAAAAAAAAAAA [XGTACX_site8276],8.87 ± 0.47
20,AAATAAATATATATATGTACATACAAATACACGGTA [XGTACX_site8510],9.09 ± 0.4
